# Screens (PubChem)
# Hits are enriched below; roughly 6.5% of the tested compounds scored in any of these assays.
# Lassa entry inh = inhibitors of Lassa virus binding or cell entry; 1.2% of 300,000 active; Potency, µM (series often up to 37.9 µM), most hits filed as inhibitors; AID 540256; Lassa virus pseudotype entry inhibition, cell reporter; calls by dose curve; tested in HEK293 cells; note: nearly all actives have a fitted effect of over 50% in size
# HCMV inh = human cytomegalovirus inhibition; 4.5% of 410,000 active; activity change, negative = inhibition, % at 57.5 µM; HFF cells, HCMV-luciferase reporter, 72 h; hits give low values; in the data active = activity change below about -60%; inconclusive = no clear call, values can overlap the other calls; inactive = above about -39%
#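 Inhibition of viral replication was scored as loss of reporter luminescence in HFFs infected with HCMV-luciferase (MOI 1 PFU/cell) for 72 h; compounds tested at 2 doses, normalized to buffer and Salinomycin controls.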
# Vaccinia Venus = inhibitors of vaccinia virus (Venus reporter) | Vaccinia virus Venus reporter expression, fluorescence | Potency, µM (series often up to 36.5 µM), usual class: inhibitors | 0.46% of 330,000 active; calls by dose curve; tested in A549 cells; note: nearly all actives have a fitted effect of over 30% in size
# Vaccinia mCherry = vaccinia inhibition (mCherry reporter); Vaccinia virus mCherry reporter infection, fluorescence; 0.63% of 310,000 active; Potency, µM (top dose mostly 36.5 µM), hits mostly inhibitors; calls by dose curve; tested in A549 cells; note: nearly all actives have a fitted effect of over 35% in size
# FMDV antiviral = blocks foot and mouth disease virus; FMDV antiviral cell-based qHTS; Potency, µM (titrated, usually from 57.9 µM), actives largely listed as inhibitors; 1.2% of 410,000 active; AID 1159524; calls by dose curve; tested in HEK293T cells; note: read-out not given here; nearly all actives have a fitted effect of over 45% in size
# Marburg entry inh = blocks Marburg virus binding to or entry into cells; 1.8% of 300,000 active; Marburg virus pseudotyped entry inhibition, cell reporter; Potency, µM (top dose mostly 37.8 µM), actives largely listed as inhibitors; calls by dose curve; tested in HEK293 cells
# Hits are given with their value; – = inactive; ? = inconclusive; · = no result shown.
SMILES,Lassa entry inh,HCMV inh,Vaccinia Venus,Vaccinia mCherry,FMDV antiviral,Marburg entry inh
O=C(COC(=O)c1ccc2c(c1)OCCO2)Nc1ccc(F)cc1F,–,–,–,–,–,–
CCCc1cc(=O)oc2cc(C)c3c(-c4ccccc4)coc3c12,?,–,–,–,–,?
CC(=O)Nc1cc(C(=O)N2CCN(c3ccccc3)CC2C)cc2ncn(CCc3ccccn3)c12 (configuration not stated),·,·,–,–,–,·
C[C@H]1C(=O)N(C)CCN1C(=O)c1ccc(OC2CCN(CCc3ccccc3)CC2)cc1,·,–,–,–,–,·
COc1ccc(CCNC(=O)CCCn2c(=O)c3ccccc3n(Cc3cccc(Cl)c3)c2=O)cc1OC,–,–,?,?,–,?
CCc1ccc(Oc2nccc(-c3c(-c4ccc(F)cc4)ncn3C3CCNCC3)n2)cc1,11µM,·,·,·,·,·
O=[N+]([O-])c1ccc2oc(-c3ccccc3)nc2c1,·,–,–,–,–,–
CCN(CCCn1c(SCC#N)nc2ccccc2c1=O)c1ccccc1,?,–,·,·,?,9.2µM
CCOC(=O)CNc1nc(-c2ccncc2)nc2ccccc12,–,–,–,–,–,11µM
COc1ccc(-c2csc(N3CCN(S(=O)(=O)c4ccc5c(c4)NC(=O)CO5)CC3)n2)cc1,·,-88,·,·,?,·
Cc1ccn2c(Nc3ccccc3)c(-c3ccccn3)nc2c1,5.8µM,–,–,2.2µM,–,?
c1ncc(CCCC2CCNCC2)[nH]1,·,·,·,·,–,·
COCCn1c(=N)c(C(=O)NCCc2ccccc2)cc2c(=O)n3cccc(C)c3nc21,–,-68.7,–,–,–,?
Cc1ccc2nc(NC(=O)C3CCN(S(=O)(=O)c4cccs4)CC3)sc2c1,10µM,-94,·,·,?,?
Cc1cccc(OCCCn2c(=O)oc3ccc(C)cc32)c1,–,-80.3,–,–,–,–
O=C(c1ccccc1F)N1CC(=O)N2[C@H](CO)[C@H](c3ccc(Br)cc3)[C@@H]2C1,·,–,·,·,·,·
Cc1cc(C)cc(NC(=O)C(CC(C)C)NC(=O)C2CCCCC2)c1 (configuration not stated),–,–,–,–,–,–
COC(=O)/C=c1\s/c(=C(/C#N)C(=O)N2CCCCC2)n(-c2ccccc2)c1=O,·,·,·,·,·,–
C/C(=C\c1ccccc1F)C(=O)c1c(C)cc(C)[nH]c1=O,–,–,–,–,–,–
CNc1nc(-c2ccccc2)c(-c2ccccc2)s1,·,·,–,–,·,·
C/C=C/c1ccc(OCCCCN2C(=O)NC(C)(C)C2=O)c(OC)c1,18.3µM,–,–,–,–,?
CO[C@@]12[C@@H]3N[C@@H]3CN1C1=C(C(=O)C(N)=C(C)C1=O)[C@@H]2COC(N)=O,?,-96.6,2.51µM,5.62µM,–,?
Cc1cccc(NC(=O)CN2C(=O)S/C(=C\c3cc(C)n(C)c3C)C2=O)c1,–,-62.5,–,?,–,–
O=C(c1cc2c(s1)-c1ccccc1S(=O)(=O)C2)N1CCN(Cc2ccccc2)CC1,·,-74,?,?,20µM,–
Cc1oc(-c2ccccc2NC(=O)C2CCC2)nc1CNC(=O)c1ccc2ccccc2c1,·,·,–,–,–,·
SMILES,Lassa entry inh,HCMV inh,Vaccinia Venus,Vaccinia mCherry,FMDV antiviral,Marburg entry inh
CCc1ccccc1N1CC(c2nnc(NC(=O)c3ccco3)s2)CC1=O (configuration not stated),–,–,–,–,–,–
COc1ccc(NC(=O)Cc2csc(COc3cccc(C)c3)n2)cc1OC,–,–,–,–,?,–
CCCc1nnc(NC(=O)CCC(=O)N2CCN(Cc3ccc(OC)c(F)c3)CC2)s1,·,-76,·,·,?,·
CCOC(=O)c1c(NC(=O)C(C)Sc2cn(CCNC(=O)c3ccc(OC)c(OC)c3)c3ccccc23)sc2c1CCC2 (configuration not stated),–,-108.2,–,?,–,?
CCc1nc(C)cn1S(=O)(=O)c1cc(C)c(OC)c(C)c1C,?,-76,?,–,–,?
Cc1ccc(SCC(=O)Nc2cccc(-c3nnc(-c4ccco4)o3)c2)cc1,–,-99,?,·,–,–
O=C1S/C(=C\C=C\c2ccco2)C(=O)N1c1ccc(O)cc1,?,?,–,–,?,21µM
O=C(Nc1nnc(C2CC2)o1)c1ccc(S(=O)(=O)N2CCCCC2)cc1,–,-61.0,–,?,–,–
Cc1ccc(CCNC(=O)CCCn2c(=O)c3ccccc3n(CC(=O)Nc3cc(Cl)ccc3C)c2=O)cc1,–,–,–,?,–,–
O=C(Nc1nonc1NC(=O)c1cccs1)c1cccs1,8.91µM,-93.4,?,?,?,?
COc1ccccc1NC(=O)C(C)Sc1nnc2ccc3ccccc3n12 (configuration not stated),–,–,–,–,–,–
COC(=O)c1ccc(-n2c(/C=C\c3cccc(Br)c3)nc3ccccc3c2=O)cc1,–,–,–,?,–,·
CCOc1ccc(CCNC(=O)c2cc3sccc3n2CC)cc1OCC,15µM,–,–,–,?,?
CS(=O)(=O)c1ccc(Cl)c(NC(=O)CSc2n[nH]c(N)n2)c1,–,–,–,–,–,–
Cc1cc(Br)ccc1NC(=O)CN(C)C(=O)C1CCN(c2ncnc3sc(C)c(C)c23)CC1,?,-83.4,?,?,?,?
CCC1(O)CC2CN(CCc3c([nH]c4ccccc34)C(C(=O)OC)(c3cc4c(cc3OC)N(C=O)C3C(O)(C(=O)OC)C(OC(C)=O)C5(CC)C=CCN6CCC43C65)C2)C1 (configuration not stated),?,-88,?,?,–,?
CCOc1ccccc1NC(=S)NC(=O)C1CC1,?,-64,–,–,–,–
FC(F)(F)c1ccc(Nc2cc3c(cn2)ncn3CC2CC2)cc1,·,–,·,·,·,·
CCn1cc(CNC(=O)c2ccc(OC3CCN(Cc4ccccn4)CC3)cc2)cn1,?,-71.4,–,?,?,–
CCc1nn(CC(=O)Nc2cccc(C(C)=O)c2)c(=O)c2cc3sccc3n12,·,–,–,–,–,–
COc1cc(/C=C/c2ccc3cccc(O)c3n2)c(Br)cc1O,·,-98,·,·,·,·
CCCc1cc(-c2[nH]ncc2-c2ccc3c(c2)OCCCO3)c(O)cc1O,?,–,·,·,14µM,15µM
Cc1cccc(N2CCN(S(=O)(=O)c3ccc4c(c3)NC(=O)C(C)S4)CC2)c1C (configuration not stated),·,-79,·,·,–,·
CN(C)C(=O)c1cccc(-c2ccc3nncn3c2)c1,·,–,–,–,–,·
CCC1CCCCN1S(=O)(=O)c1ccc(NC(=O)C2CCCO2)cc1 (configuration not stated),–,–,–,–,–,–
COc1ccc(NC(=O)CSc2nnc(-c3ccccc3C)n2C)cc1,–,-67,·,·,–,–
COc1ccc(-n2c(-c3ccc(Br)cc3)c[n+]3c2SC(C)C3)cc1 (configuration not stated),?,-96,–,–,?,?
